This is an account of results in publication PMC5540273 (PLoS ONE, 2017).

One assay has as its system STK36. The following applies: concentration: 1 μM, replicates: in singlicate; n = 1.
In the next assay the test system is STK39. The note with it: concentration: 1 μM, replicates: in singlicate; n = 1.
A further assay relates to SYK. The following applies: n = 1.
A further assay deals with SgK110. The note with it: concentration: 1 μM, replicates: in singlicate; n = 1.
Another assay relates to T1, TAK1.
T1 construct: gene MAP3K7
The note with it: concentration: 1 μM, replicates: in singlicate; n = 1.

The next assay concerns TAOK1. The note with it: concentration: 1 μM, replicates: in singlicate; n = 1.
The next assay deals with TAOK2. The following applies: concentration: 1 μM, replicates: in singlicate; n = 1.
Another assay concerns TAOK3. The note with it: concentration: 1 μM, replicates: in singlicate; n = 1.
In a further assay the test system is TBK1. The note with it: concentration: 1 μM, replicates: in singlicate; n = 1.
In a further assay the test system is TEC. The following applies: concentration: 1 μM, replicates: in singlicate; n = 1.
The subject of a further assay is TESK1. The note with it: concentration: 1 μM, replicates: in singlicate; n = 1.
Another assay has as its system TGFBR1. The note with it: concentration: 1 μM, replicates: in singlicate; n = 1.
The next assay relates to TGFBR2. The note with it: concentration: 1 μM, replicates: in singlicate; n = 1.
The subject of another assay is TIE1. The note with it: concentration: 1 μM, replicates: in singlicate; n = 1.
A further assay has as its system T2, TIE2.
T2 construct: gene TEK
The note with it: concentration: 1 μM, replicates: in singlicate; n = 1.

In the next assay the test system is TLK1. The following applies: concentration: 1 μM, replicates: in singlicate; n = 1.
The subject of another assay is TLK2. The following applies: concentration: 1 μM, replicates: in singlicate; n = 1.
For the next assay, the system named is TNIK. The following applies: concentration: 1 μM, replicates: in singlicate; n = 1.
Another assay relates to TNK1. The following applies: concentration: 1 μM, replicates: in singlicate; n = 1.
Another assay deals with TNK2. The following applies: concentration: 1 μM, replicates: in singlicate; n = 1.
Setting [1] is: concentration: 1 μM, replicates: in singlicate.

Each structure is given as a SMILES string. Read-outs that look alike come from different tables or passages of the source.
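Further: KINOMEscan kinase panel screen.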

For the compound `COc1cccc(CC(=O)N2CCc3cc(-c4cn(C)c5ncnc(N)c45)ccc32)c1` [GSK2608899], the “%Inh” value with STK36 was determined as 17%; with STK39, 22%; with SYK (setting [1]) it was 26%; in the assay with SgK110, 0%; with TAK1 it was 43%; in the assay with TAOK1 it was 2%. Besides, the “%Inh” value in the assay with TAOK2 is given as 0%; in the assay with TAOK3, 3%; with TBK1, 25%; in the assay on TEC it was 19%; in the assay on TESK1 it was 21%; in the assay on TGFBR1 it was 0%. For the same compound, the “%Inh” value with TGFBR2 is 6%; in the assay with TIE1, 82%; with TIE2, 42%; in the assay on TLK1, 15%; with TLK2, 0%; in the assay with TNIK it was 81%. Further, the “%Inh” value with TNK1 and with TNK2 was 0% each time.

Consider `Cc1ccc(Nc2ccnc(Nc3ccc(C)c(F)c3)n2)cc1O.Cl` [GW582868], for which the “%Inh” value in the assay on STK36 turned out to be 7%; in the assay on STK39, 18%; in the assay on SYK (setting [1]) it was 56%; in the assay with SgK110, 0%; in the assay on TAK1 it was 0%; in the assay with TAOK1 it was 0%. The “%Inh” value with TAOK2 is on record as 0%; in the assay with TAOK3 it was 0%; in the assay with TBK1, 16%; in the assay on TEC, 7%; in the assay with TESK1 it was 0%; in the assay on TGFBR1, 0%. Moreover, the “%Inh” value in the assay with TGFBR2 is given as 83%; with TIE1 it was 47%; in the assay on TIE2, 0%; in the assay on TLK1, 0%; in the assay on TLK2, 0%; in the assay with TNIK it was 0%. The figures for the “%Inh” value in the assay with TNK1 and in the assay with TNK2 were 0% and 29%, respectively.

Turning to `O=C(O)C(F)(F)F.O=c1[nH]ccc2nc(N[C@@H]3CCNC3)nc(Nc3ccc4c(c3)S(=O)(=O)CC4)c12` [GSK2181306], the “%Inh” value in the assay with STK36 came to 20%; in the assay with STK39, 84%; in the assay with SYK (setting [1]), 87%; in the assay on SgK110 it was 10%; in the assay on TAK1, 99.3%; in the assay on TAOK1, 90.3%. Further, the “%Inh” value in the assay on TAOK2 was 60%; in the assay on TAOK3 it was 94.9%; with TBK1, 68%; in the assay with TEC it was 0%; in the assay with TESK1 it was 0%; with TGFBR1, 0%. The “%Inh” value in the assay on TGFBR2 was 0%; with TIE1, 0%; with TIE2, 0%; with TLK1 it was 94.6%; with TLK2 it was 98.5%; with TNIK it was 98%. The figures for the “%Inh” value in the assay on TNK1 and with TNK2 were 31% and 3%, respectively.

On to `CN(C)c1ncnc2nc[nH]c12` [SKF-31736], for which the “%Inh” value in the assay with STK36 is listed as 0%; in the assay with STK39, 5%; in the assay on SYK (setting [1]) it was 0%; in the assay with SgK110, 0%; with TAK1, 0%; in the assay with TAOK1, 0%. For the same compound, the “%Inh” value in the assay on TAOK2 turned out to be 26%; in the assay with TAOK3 it was 3%; with TBK1 it was 34%; in the assay with TEC, 0%; in the assay on TESK1 it was 0%; in the assay with TGFBR1, 0%. Also, the “%Inh” value in the assay with TGFBR2 is 0%; in the assay on TIE1 it was 5%; with TIE2 it was 0%; in the assay on TLK1, 0%; with TLK2, 0%; with TNIK, 0%. For the same compound, the “%Inh” value in the assay with TNK1 and with TNK2 was 0% each time.

Regarding `CN(c1ccc2c(c1)nc(NCc1ccccc1)n2C)c1ccnc(Nc2ccc(CS(C)(=O)=O)cc2)n1.Cl` [GW811603], the “%Inh” value was 0% with STK36; 7% in the assay on STK39; 69% in the assay on SYK (setting [1]); 0% with SgK110; 46% in the assay with TAK1; 0% in the assay on TAOK1. In addition, the “%Inh” value is given as 0% in the assay with TAOK2; 0% in the assay with TAOK3; 4% with TBK1; 0% with TEC; 0% with TESK1; 30% in the assay on TGFBR1. The “%Inh” value is 5% in the assay with TGFBR2; 88% in the assay with TIE1; 82% in the assay with TIE2; 0% in the assay with TLK1; 0% in the assay on TLK2; 24% with TNIK. The figures for the “%Inh” value in the assay with TNK1 and in the assay with TNK2 were 25% and 0%, respectively.

Regarding `Nc1ncnc2scc(-c3ccc(NC(=O)Cc4cc(F)ccc4F)cc3)c12.O=C(O)C(F)(F)F` [SB-731254-M], the “%Inh” value with STK36 turned out to be 0%; in the assay on STK39, 8%; with SYK (setting [1]), 0%; in the assay on SgK110 it was 11%; with TAK1, 22%; in the assay with TAOK1 it was 11%. In addition, the “%Inh” value turned out to be 3% in the assay with TAOK2; 0% in the assay on TAOK3; 30% with TBK1; 1% in the assay with TEC; 51% with TESK1; 4% in the assay with TGFBR1. In addition, the “%Inh” value is reported as 20% in the assay with TGFBR2; 98.7% in the assay with TIE1; 77% with TIE2; 11% in the assay on TLK1; 1% in the assay on TLK2; 27% in the assay on TNIK. Besides, the results for the “%Inh” value with TNK1 and in the assay with TNK2 were 44% and 2%, respectively.

Consider `CC(C)(C)c1ccc(C(=O)Nc2cn3cc(-n4ccnc4)ccc3n2)cc1`, for which the “%Inh” value in the assay on STK36 was 10%; in the assay with STK39, 0%; in the assay with SYK (setting [1]) it was 0%; with SgK110, 15%; in the assay with TAK1, 9%; in the assay on TAOK1 it was 0%. In addition, the “%Inh” value was found to be 0% in the assay on TAOK2; 0% in the assay with TAOK3; 24% in the assay on TBK1; 0% in the assay on TEC; 0% in the assay with TESK1; 0% with TGFBR1. Moreover, the “%Inh” value with TGFBR2 is recorded as 0%; in the assay with TIE1, 3%; with TIE2 it was 17%; with TLK1, 4%; with TLK2, 0%; with TNIK, 2%. In addition, the “%Inh” value in the assay with TNK1 and with TNK2 was 0% in each case.

In the case of `Cc1ccc(NC(=O)c2ccc(Cl)c(Cl)c2)cc1-c1ccc(C(=O)Nc2ccncc2)cc1` [GSK1398460], the “%Inh” value with STK36 is listed as 0%; with STK39 it was 0%; in the assay with SYK (setting [1]) it was 21%; in the assay on SgK110, 4%; in the assay on TAK1, 12%; in the assay on TAOK1, 0%. The “%Inh” value with TAOK2 came out at 0%; in the assay with TAOK3 it was 0%; in the assay with TBK1 it was 23%; with TEC, 15%; in the assay with TESK1 it was 29%; with TGFBR1, 0%. Besides, the “%Inh” value turned out to be 0% in the assay with TGFBR2; 0% in the assay with TIE1; 0% with TIE2; 8% in the assay on TLK1; 6% with TLK2; 0% with TNIK. Moreover, the “%Inh” value worked out at 29% in the assay on TNK1 and 19% in the assay with TNK2.

Consider `Cc1cccc(Nc2nc(N[C@H]3CCCC[C@H]3N)ncc2C(N)=O)c1.Cl` [GSK986310], for which the “%Inh” value in the assay with STK36 was determined as 58%; with STK39, 12%; with SYK (1 µM), 99.4%; with SgK110 it was 55%; with TAK1, 90.3%; with TAOK1, 32%. Besides, the “%Inh” value in the assay with TAOK2 was 0%; in the assay on TAOK3 it was 3%; with TBK1, 17%; with TEC, 23%; in the assay on TESK1, 22%; with TGFBR1, 0%. In addition, the “%Inh” value worked out at 0% in the assay with TGFBR2; 15% in the assay on TIE1; 0% in the assay on TIE2; 17% with TLK1; 7% with TLK2; 74% with TNIK. The “%Inh” value was 33% in the assay with TNK1 and 31% with TNK2.

Turning to `Cc1ccc(O)cc1Nc1ccnc2cc(-c3ccc(CN4CCCCC4)o3)ccc12` [GW557777], the “%Inh” value in the assay on STK36 turned out to be 0%; with STK39, 0%; in the assay with SYK (setting [1]), 69%; in the assay with SgK110 it was 0%; with TAK1 it was 35%; with TAOK1 it was 0%. Moreover, the “%Inh” value with TAOK2 came out at 0%; in the assay with TAOK3 it was 0%; in the assay on TBK1, 0%; in the assay with TEC, 21%; in the assay on TESK1, 0%; in the assay on TGFBR1, 47%. Moreover, the “%Inh” value is reported as 98% in the assay on TGFBR2; 61% in the assay on TIE1; 57% with TIE2; 23% in the assay with TLK1; 5% in the assay on TLK2; 24% in the assay on TNIK. Moreover, the “%Inh” value is recorded as 0% in the assay on TNK1 and 26% in the assay on TNK2.
